According to PubChem BioAssay AID2189 (The Scripps Research Institute Molecular Screening Center, 2009):
Some of the results follow. A number with no mark means an inactive call. Active and inactive are the calls of the source. No stated cut-off is given here; in the data, active means inhibition above about 4.9%; inactive means the rest.

test system: metallo-beta-lactamase IMP-1 (Pseudomonas aeruginosa); assay: IMP-1 metallo-beta-lactamase inhibitors, confirmation, biochemical, epi-absorbance, hits shared with VIM-2 screen (AID 2189); details: purified IMP-1 enzyme, absorbance substrate hydrolysis; at 5.6 µM; hits give high values;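 further: 0% = enzyme with vehicle and 100% = vehicle without enzyme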

How did the inhibition turn out when CCC(=C/c1sc2ccc3ccccc3c2[n+]1C)/C=C1\Sc2ccc3ccccc3c2N1C was run?
Its inhibition is 27.6% (active).

For Nc1c(C(=O)c2cccs2)sc2nsc(SCCN3CCCCC3)c12, which inhibition is on record?
The inhibition was 18.4% (active).

For c1ccc(-c2nccc(-c3ccc(-n4cnc5ccccc54)cc3)n2)nc1, which inhibition is on record?
The inhibition was 0.59%.

For NS(=O)(=O)c1ccc(NC(=O)COC(=O)c2c3c(nc4ccccc24)/C(=C\c2ccc4c(c2)OCO4)CCC3)cc1, which inhibition is on record?
The inhibition was -2.39%.

For Oc1ccc2ccc3cccc[n+]3c2c1, which inhibition is on record?
Its inhibition is 23.2% (active).

How did the inhibition turn out when Cc1cc2nc3c(=O)n(Cc4ccccc4)c(=O)[nH]c3nc2cc1N was run?
Its inhibition is 13.2% (active).

CN1C(=O)c2cccc3c(N)ccc(c23)C1=O was tested. Which inhibition did it give?
The inhibition was 36.2% (active).

How did the inhibition turn out when Cc1nn(C)cc1N1C(=O)c2cccc3c(N)ccc(c23)C1=O was run?
Its inhibition is 29.8% (active).

How did the inhibition turn out when C/C(=N\Nc1ccc(S(N)(=O)=O)cc1[N+](=O)[O-])c1cccs1 was run?
Its inhibition is 10.6% (active).

NC(=O)c1ccc(NC(=O)COC(=O)c2c3c(nc4ccccc24)/C(=C\c2ccc4c(c2)OCO4)CCC3)cc1 was tested. Which inhibition did it give?
Its inhibition is -2.29%.

COc1cc(/C=C2/SC(=S)N(Cc3ccccc3)C2=O)cc(OC)c1O was tested. Which inhibition did it give?
Its inhibition is 9.27% (active).
